Structures are written as SMILES. In all, about 68,000 compounds went through this assay and about 2,700 (4%) showed an effect of 50% or more. This excerpt belongs to a sample that is enriched for strong results.

The subject of this experiment is Plasmodium berghei. Put plainly: Screen against P. berghei liver stage (PbLuc), transformed with Luciferase, at 2uM. The experiment is classed as functional, HepG2. As to conditions: tested at 2 uM.
Consider `O=C(c1cc(CC2(NCC3CCCCC3)COC2)no1)N1CCCCC1`, for which the INHIBITION is reported as 54.01%. As for `O=C(NCCn1cccc1)c1c(O)cc(F)cc1F`, the figure is -5.53%; as for `Cc1nnc2ccc(OCCNS(C)(=O)=O)nn12`, -26.08%; as for `C[C@H]1C[C@@H]2CCN(Cc3ccccn3)C[C@H]2O1`, 0.78%. Under `Cc1ccc(CN2CCc3ncnc(-c4ccncc4)c3CC2)o1` stands 76.36%; under `CCC(NC1CCCC1)c1ccc(S(C)(=O)=O)cc1` (stereo unspecified), 58.65%; under `O=C(c1cscn1)N1CCC2(CCN(Cc3nccs3)C2)CC1`, -14.66%.

Consider `O=C(CN1C(=O)c2ccccc2C1=O)N1CCOC2(CCOCC2)C1`, for which the INHIBITION is 13.46%. As for `CSCC(C)(O)CNc1cccc(F)c1C(C)=O` (stereo unspecified), the figure is 8.75%; as for `O=C(Nc1ncn(CC(=O)N2CCCCCC2)n1)C1CCCO1` (stereo unspecified), 53.03%; as for `CCNC(=O)CN1CCCC(c2ccc(C(=O)O)cc2)C1` (stereo unspecified), 2.06%.

For `Cc1cnc(NC(=O)NC(CCO)c2cccs2)s1` (stereo unspecified), the INHIBITION is -11.51%. As for `CC(C)c1cc(NCC(O)c2ccc(F)cc2)n2nccc2n1` (stereo unspecified), the figure is -25.05%. As for `O=C(NCc1ccccc1)NCC1CCN(Cc2ccsc2)CC1`, the figure is 51%; as for `CC(=O)Nc1ccc(CN2CCOC2=O)cc1`, 55.66%. With `CN(Cc1cc(F)ccc1F)CC(C)(CO)CO`, the INHIBITION amounted to 50.59%. Under `CC1N(C)C(=O)COC12CCN(Cc1ccsc1)CC2` (stereo unspecified) stands -30.38%; under `Cc1nc(CCN)cc(N2CCC(O)(c3ccccc3)C2)n1` (stereo unspecified), 23.18%; under `CC(C)C(NC(=O)NCc1cccnc1N(C)C)c1cccs1` (stereo unspecified), -16.65%. With `COc1ccc(-c2nccnc2C2CCN(C(C)=O)CC2)cc1`, the INHIBITION is given as -30.31%.

As for `Cc1oc(-c2ccco2)nc1CN1CCCC(Cn2cncn2)C1` (stereo unspecified), the INHIBITION turned out to be 43.7%.

In the case of `CCc1cc(N2CCC(n3cc(C(=O)NCC(C)C)nn3)CC2)ncn1`, the INHIBITION is -71.68%. Under `CC(C)=CCS(=O)(=O)Cc1ccn(-c2cccc(F)c2)n1` stands 58.14%; under `CCc1ccc(CN2CCCC(CO)(CCOC)C2)cc1` (stereo unspecified), 22.74%; under `Cc1cc(C)c(CNC(=O)C2CCN(c3cnccn3)CC2)c(=O)[nH]1`, -7.02%. As for `COCCC(=O)N1CCC2(COCc3cnc(-c4ccccc4)nc32)C1` (stereo unspecified), the figure is 50.32%; as for `COc1ccccc1-c1ccccc1CC1(C(=O)O)CCNCC1`, -18.15%.

As to `CCCC1CCCN(C(=O)Nc2cccnc2OC)CC1` (stereo unspecified), the INHIBITION is reported as 0.73%. As for `Cc1ccc(C(=O)N2CCC(Oc3ccc(F)cc3F)CC2)c(=O)[nH]1`, the figure is 60.31%; as for `CCc1noc(CN(CC)C(=O)CC2C(=O)NCCN2CC=C(C)C)n1` (stereo unspecified), 3.66%. Turning to `O=C(CCn1cccn1)N1C[C@H]2CC[C@@H](C1)N(Cc1ccccn1)C2=O`, the INHIBITION is given as -19.54%.

As for `CCC1(C(=O)O)CCCN(C(=O)c2ccc(O)c(Cl)c2)C1` (stereo unspecified), the INHIBITION came out at -2.86%. With `CCc1nc(CN(C)C2CCN(CCc3ccncc3)C2)no1` (stereo unspecified), the INHIBITION was -11.16%. As for `Cc1ccnc(NC(=O)c2ccc(C)o2)c1`, the INHIBITION is recorded as -4.26%. For `Cc1nc(C)n(CC2CCCCN2CC(=O)NC2CCOCC2)n1` (stereo unspecified), the INHIBITION was determined as 60.31%. Under `O=C(c1cccc(O)c1)N1CCN(Cc2nnc(C3CCC3)o2)CC1` stands 1.41%.

In the case of `CC(NC(=O)CCn1cccn1)c1cn(-c2ccccc2)nn1` (stereo unspecified), the INHIBITION is listed as 2.26%.

In the case of `CCOCCCC(=O)Nc1cccnc1-n1ccnc1C`, the INHIBITION was -12.09%. As for `Cc1nccn1-c1ccc(NC(=O)C2CCCN2CC2CC2)cc1` (stereo unspecified), the INHIBITION is reported as 69.67%. `CC1CN(Cc2noc(C3CC3)n2)CCN1Cc1noc(C2CC2)n1` (stereo unspecified): the INHIBITION is given as 33.82%.

Regarding `COc1nn(C)c2c1CCCN(C(=O)c1ccc(C)c(F)c1)C2`, the INHIBITION is on record as -128.25%. Under `Cc1cc(C(=O)N2CCOC[C@H](Oc3cnccn3)C2)c(C(F)(F)F)o1` stands 52.91%; under `CCc1cnc(CN(C(C)=O)C2CCN(CC3(O)CCCCC3)C2)o1` (stereo unspecified), 43.79%; under `N#Cc1cc(F)ccc1Cn1cncn1`, -14.79%. As for `NC(=O)C1CN(C(=O)Nc2ccccc2SC(F)(F)F)CCO1` (stereo unspecified), the figure is -20.93%; as for `Cc1oc(-c2nc(C#N)c(NC(C)C)o2)cc1S(=O)(=O)N1CCCCC1`, 28.39%. Under `CCNC(=O)C1CCN(Cc2ccc(C(=O)Nc3cnns3)cc2)C1` (stereo unspecified) stands 29.78%; under `O=C(c1ccncc1F)N1CC[C@@H]2OC(COCC3CC3)CC[C@@H]21` (stereo partly specified), 27.08%. Consider `CCn1c(=O)n(Cc2nc(C3CC3)no2)c2ccccc21`, for which the INHIBITION is reported as 30.82%. As for `CN(C)CCN1C[C@@H]2OCCN(Cc3cnn(C)c3)[C@@H]2C1`, the figure is 33.4%. Turning to `COC(=O)C(C)(C)NC(=O)C1CC(=O)N(C2CC2)C1` (stereo unspecified), the INHIBITION is recorded as 5.15%. As to `CC(=O)N1CCN(C(=O)c2ccc3ccn(C)c3c2)CC1`, the INHIBITION stood at -58.53%.

On to `Cc1nc(CCNC(=O)NC(C)Cn2cccn2)cs1` (stereo unspecified), for which the INHIBITION is reported as 38.76%. Consider `Cc1nccc(CNC(=O)N2CCN(Cc3ccccc3)C[C@H]2C)n1`, for which the INHIBITION came to 58.93%. Turning to `COc1ccc(C)cc1CC(=O)Nc1cc(C)n[nH]1`, the INHIBITION is reported as -19.45%. Under `Cc1cc(C(F)(F)F)cc(N2C[C@@H](CN(C)CCO)[C@@H](CO)C2)n1` stands 50.97%; under `COC1CCN(CCNc2ncc(Br)cc2C)CC1`, -4.26%; under `O=C(Nc1ccc(F)c(-n2cccc2)c1)NC1(CCO)CCOCC1`, -13.38%.

In the case of `CCn1nc(C)c2nc(C(C)C)nc(N3CCC(O)CC3)c21`, the INHIBITION is listed as 5.86%. Under `O=C(c1cccnc1)N1CCOC(Cc2ccccc2Cl)C1` (stereo unspecified) stands -41.48%; under `CC[C@@H](C)[C@@H](N)C(=O)Nc1cccc(-c2cnc(NCCO)nc2)c1`, -35.83%. For the molecule `N#Cc1ccc(CNCC2CCN(CCO)CC2)cc1`, the INHIBITION was 1.07%. As for `Cc1ccc(CN2CC[C@H]3OCC[C@@]3(COCC(=O)N(C)C)C2)s1`, the figure is -14.52%; as for `Cc1cccc2c1OCCCC2NCc1nccn1Cc1ccccc1` (stereo unspecified), 21.72%; as for `CN(C)c1ncccc1CNc1cc(N2CCCC2CO)ncn1` (stereo unspecified), -1.02%. As for `O=C(Cc1ccc2c(c1)OCO2)N1CCCN(c2nccs2)CC1`, the figure is 79.21%; as for `O=C(C1CCCN(C2CCOCC2)C1)N1Cc2ccccc2C1` (stereo unspecified), -45.79%.

With `CN(C)C[C@@H]1CN(C2CCN(c3ccc(Cl)cc3)CC2)C[C@@H]1CO`, the INHIBITION turned out to be 63.46%. Under `CC(C)NC(=O)N1CCC2(CC1)C(=O)NCCN2Cc1ccccc1` stands 5.69%; under `Cc1cnc(CN(C)CC2CCCN2c2cccnn2)cn1` (stereo unspecified), 47.72%; under `CN1CCC(c2cccc(-c3ccc(C(=O)O)cc3)n2)CC1`, -39.93%.

As for `O=C(NCc1cc[nH]n1)NCC(O)c1ccc(F)c(F)c1` (stereo unspecified), the INHIBITION is on record as -87.87%. As for `O=C(NC[C@H]1OC[C@@H]2CN(Cc3ccco3)CC[C@@H]21)c1cccnc1`, the figure is -36.8%; as for `CCCn1nccc1NC(=O)CN1CCCC1Cn1cc(C)cn1` (stereo unspecified), 50.32%; as for `Cc1cc(C)n(C2CN(Cc3noc(-c4ccccc4)n3)C2)n1`, 1.34%. As for `OCCOCCNCC1(c2ccc(F)cc2)CCOC1` (stereo unspecified), the figure is -18.52%; as for `CCNc1nc2c(s1)C(=O)CN(C(=O)NCCc1ccccc1)C2`, 12.31%; as for `CCN(C(=O)NCCc1cccc(F)c1F)C(C)CS(C)(=O)=O` (stereo unspecified), 64.2%. As for `CN(C)S(=O)(=O)N1CCC(Oc2ccccn2)CC1`, the figure is -19.47%; as for `Cn1c(N2CCOCC2)nc2cc(C(=O)N3CC(O)CO3)ccc21` (stereo unspecified), -23.4%; as for `Cc1ccc(C(=O)N2CC[C@@]3(O)CCCC[C@H]3C2)cc1`, 16.45%.

On to `COCCN1C[C@H]2[C@@H](C1)N(C(=O)CCc1ccccc1)CC[C@H]2OC`, for which the INHIBITION is listed as 25.02%. Turning to `COc1cccc(CCn2ccnc2-c2cn(C3CCNCC3)nn2)c1`, the INHIBITION turned out to be -14.82%.

Consider `Cc1nnsc1CN(C)C(=O)CN1CC2(CCNCC2)OC1=O`, for which the INHIBITION turned out to be -7.96%. As to `CCn1cnnc1CNC(=O)N(C)Cc1ccc(F)c(F)c1`, the INHIBITION is on record as -2.9%. As for `Cc1cc(NCCNS(=O)(=O)c2cccc(Cl)c2)nc(C)n1`, the figure is -42.54%; as for `Cc1nc(N)cc(N2CCCC(COc3cccc(F)c3)C2)n1` (stereo unspecified), 59.8%.

For the molecule `OC1(CN2CCC(Oc3cccc(C(F)(F)F)c3)CC2)CCNC1` (stereo unspecified), the INHIBITION turned out to be -16.56%. As for `Cc1cc(=O)n(C)cc1NC(=O)CC1CCC1`, the figure is -54.44%; as for `Cc1cnc(C)c(N2C[C@H]3OC(=O)N(C4CCCC4)[C@H]3C2)n1`, 12.59%; as for `COCC(=O)N1CC(C(=O)NCC2CC2)C2(CCOCC2)C1` (stereo unspecified), -13.16%. For the molecule `Cn1cccc1C(=O)N1CCC2(CC1)CC(N1CCOCC1)C2`, the INHIBITION amounted to 35.89%.

In the case of `CN(CCCOc1ccccc1)Cc1nc2c(cnn2C)c(=O)[nH]1`, the INHIBITION is recorded as -31.57%.

For the molecule `O=C(c1cccnc1)N1CCCC2(CCN(c3ccsc3)C2=O)C1` (stereo unspecified), the INHIBITION is 18.37%. As to `Cc1noc(C(C)N2CCN(CC(=O)N3CCCC3)CC2)n1` (stereo unspecified), the INHIBITION is on record as -14.01%. Consider `Cc1ccc(O)c(C(=O)N2CCOCC2c2c(C)n[nH]c2C)c1` (stereo unspecified), for which the INHIBITION is 24.02%. Consider `CN(C)CC(=O)N1CCC2(CC1)COCCN(Cc1ccncc1)C2`, for which the INHIBITION is 32.66%. Under `CNC(=O)CCOC(=O)c1cccc(-n2cccn2)c1` stands 55.25%. As to `Cc1nc2n(n1)CC(NCc1cc(Cl)c3c(c1)OCCCO3)CC2` (stereo unspecified), the INHIBITION is 3.86%. Regarding `Cc1nc(C2CCCN2CC(=O)NCCOc2ccc(F)cc2)no1` (stereo unspecified), the INHIBITION came out at 20.57%.

As to `Fc1cccc(Cl)c1CN1CCn2c(nnc2C2CC2)C1`, the INHIBITION was 7.67%. In the case of `CN(c1ncc(S(N)(=O)=O)s1)C1CCC1`, the INHIBITION turned out to be 27.17%. As for `Cc1nnc(NC(=O)CN2CCc3c(nc(C4CC4)n3C)C2)s1`, the figure is 51.94%; as for `CCN(C(=O)CNc1cc(C)c(F)cc1C(N)=O)C1CC1`, -31.4%; as for `Cc1ccc(Oc2cc(F)ccc2O[C@@H]2CCC[C@@H](N)[C@H]2O)cc1`, 6.13%. Consider `CC(C)CN1CC[C@H](c2nnc(COc3ccc(F)cc3)o2)C1`, for which the INHIBITION is 10.65%.

The record behind these values is ChEMBL document CHEMBL4513216, “Probing the Open Global Health Chemical Diversity Library for Multistage-Active Starting Points for Next-Generation Antimalarials” (ACS Infect Dis, 2020).
